Usually inhibition stands for the drop in the measured response relative to a control, in per cent.

Results on 94 compounds are retold here after PubChem BioAssay AID2315 (National Center for Advancing Translational Sciences (NCATS), 2010).

Hit rate of the full screen: of about 290,000 compounds, about 27,000 (9.3%) were called active. Rule as the data show it: active = inhibition mostly above about 28% (no sharp cut-off); inactive = mostly below about 43%. Many of the other results were omitted from the sample, so actives are more common in it than they were.

A short description of this assay: A qHTS for Small Molecule Inhibitors of Shiga Toxin. Also: 0% is about no effect. The note with it: Vero cells, Shiga toxin protein synthesis inhibition reporter; at 38.7 µM, stronger effect = higher value. In general terms: In qHTS, concentration-response curves come from the screen itself.
Regarding `O=C(/C=C/Nc1ccccc1)c1cnc(-c2ccccc2)s1`, the inhibition was -10.9% (inactive).

With `CCOC(=O)C1CCN(C(=O)C2CCCN(S(=O)(=O)c3ccc(OC)c(Cl)c3)C2)CC1` (centres undefined), the inhibition was -2.72% (inactive).

In the case of `COc1cccc(C2CC(c3cccs3)=NN2C(=O)CSC2=NCCS2)c1OC` (centres undefined), the inhibition is -5.1% (inactive).

In the case of `CC(C)(C)C1CCC(C(=O)NCC(c2cccs2)N2CCOCC2)CC1` (centres undefined), the inhibition is -2.93% (inactive).

For `CC(Cc1cccs1)NC(=O)c1cccc(Cl)c1` (centres undefined), the inhibition was 62% (active).

Turning to `CCc1ccc(-c2nnn(Cc3nc4ccccc4s3)n2)cc1`, the inhibition was 81% (active).

Consider `CC(O)c1ccc(OCCN(C)c2ccccn2)cc1` (centres undefined), for which the inhibition is 87.4% (active).

As to `COc1ccc(C2/C=C\CN(C(=O)c3ccc(C)cc3)C(Cc3ccccc3)C(=O)N2Cc2ccc(F)cc2)cc1` (centres undefined), the inhibition is 16.3% (inactive).

For the compound `O=C(NCN1CCN(CCO)CC1)c1cnccn1`, the inhibition is 13% (inactive).

Turning to `Cc1ccc(-n2c(C)cc(C(=O)CN3C(=O)C(=O)N(C4CCCC4)C3=O)c2C)cc1`, the inhibition is -11% (inactive).

As to `O=c1nc(N/N=C/c2ccco2)cn[nH]1`, the inhibition is 84% (active).

Turning to `CCc1cc(-c2nnc(SCC(=O)NC3CC3)n2C)cs1`, the inhibition was 14.1% (inactive).

For the compound `Cc1ccc(Cn2c(C)c3cnn(CC(=O)NCc4ccccn4)c(=O)c3c2C)cc1`, the inhibition was -6.49% (inactive).

Consider `O=c1c2ccccc2ncn1/N=C/c1ccccc1`, for which the inhibition is 89.3% (active).

Consider `Cc1sc2ncn(CC(=O)NCCCC(=O)N(C)Cc3ccccc3)c(=O)c2c1C`, for which the inhibition was -9.55% (inactive).

With `O=C(COc1ccc(-c2ccccc2)cc1)NN=C1CCCC1`, the inhibition is -0.705% (inactive).

As to `O=C(c1cc(COc2ccc(F)cc2F)on1)N1CCOCC1`, the inhibition was 81.3% (active).

Turning to `COc1ccc(N(CCC#N)S(=O)(=O)c2ccc(Cl)cc2)cc1`, the inhibition was 42.6% (active).

Regarding `COc1cccc(NC(=S)N(Cc2ccc(C)cc2)Cc2ccccn2)c1`, the inhibition was -9.99% (inactive).

As to `O=C(c1ccccc1)N1CCN(C(=O)c2cc3nc(-c4ccccc4)cc(C(F)(F)F)n3n2)CC1`, the inhibition is 3.38% (inactive).

For `Cn1ccnc1SCC(=O)Nc1ccc2c(c1)OCCO2`, the inhibition was 7.65% (inactive).

As to `COc1ccc(CCNC(=O)C(=O)NCC2OCCN2S(=O)(=O)c2ccc(OC)c(C)c2)cc1` (centres undefined), the inhibition is 2.43% (inactive).

Take `CC(=O)NC(CC(=O)O)c1ccc(F)cc1` (centres undefined): the inhibition was -5.08% (inactive).

In the case of `Cc1ccc(C(=O)N2CC(=O)Nc3ccc(F)cc3C2c2ccc(F)cc2)cc1` (centres undefined), the inhibition is 2.9% (inactive).

For `O=S(=O)(Nc1ccccc1)c1ccc(NS(=O)(=O)c2cccs2)cc1`, the inhibition is -2.44% (inactive).

`Cc1nc2cc(C(F)(F)F)ccc2n1CCNc1nc(-c2cc(Cl)c(N)c(Cl)c2)cs1`: the inhibition is -1.88% (inactive).

In the case of `Clc1ccc(Nc2nc(-c3cccs3)cs2)nc1`, the inhibition is 70.3% (active).

Turning to `Cc1ccc(NC(=O)/C(=C\c2ccccc2)NC(=O)c2ccco2)cc1`, the inhibition is 15.6% (inactive).

Regarding `COc1cccc(CNC(=O)C2CC(=O)N(C3CCCCCCC3)C2)c1` (centres undefined), the inhibition is -10.4% (inactive).

For the compound `c1ccc(CSCCc2ccncc2)cc1`, the inhibition is -5.65% (inactive).

For the compound `Cc1ccc(-c2csc(NNC(=O)c3ccccc3)n2)cc1`, the inhibition was 1.14% (inactive).

Take `N#Cc1cc([N+](=O)[O-])ccc1NCC1CCCO1` (centres undefined): the inhibition is -5.89% (inactive).

`CCc1nnc(NC(=O)/C=C/c2ccc(C)o2)s1`: the inhibition was 26.8% (inactive).

Consider `Cc1cc(C(=O)NC2CCCc3c2cnn3-c2cccc(C)c2C)c(C)o1` (centres undefined), for which the inhibition was 3.44% (inactive).

In the case of `Oc1ccc(Br)cc1/C=N/Nc1ccccn1`, the inhibition was 66.3% (active).

As for `COc1ccc(Cn2c(=S)[nH]c3cc(C(=O)N4CCCCC4)ccc3c2=O)cc1`, the inhibition was -3.58% (inactive).

As for `CCOC(=O)c1c(NC(=O)c2ccc(N3CCOCC3)c([N+](=O)[O-])c2)sc(C)c1C`, the inhibition is 9.37% (inactive).

For the compound `O=S(=O)(c1ccc(Cl)cc1)c1nc(-c2ccco2)oc1N1CCCCC1`, the inhibition was -0.989% (inactive).

For the compound `Cc1ccc(SCc2c(C(=O)N/N=C/C3CC=CCC3)nnn2-c2nonc2N)cc1` (centres undefined), the inhibition was -9.77% (inactive).

With `Cc1ccc(C(=O)Nc2ccc3c(c2)OCO3)cc1S(=O)(=O)N1CCCCC1`, the inhibition was 43.9% (inactive).

With `COc1ccccc1C(=O)NC(=S)NC12CC3CC(CC(C3)C1)C2`, the inhibition is -21.8% (inactive).

Take `Cc1ccc(-n2[nH]c(C)c(/C=N/NC(=O)c3cccc([N+](=O)[O-])c3)c2=O)cc1C`: the inhibition is 62.4% (active).

As for `O=c1ccc2cc(S(=O)(=O)NCCCc3ccccc3)ccc2[nH]1`, the inhibition is 3.55% (inactive).

Take `O=C(Nc1ccc(Cl)cc1)Nc1ccc(C(=O)N2CCOCC2)cc1`: the inhibition is 32.1% (inactive).

Turning to `Cc1ccc(-n2nc3ccc(NC(=O)/C=C/c4ccco4)cc3n2)cc1C`, the inhibition was 63.8% (active).

For the compound `O=C(N/N=C/c1ccccn1)c1cccc(NC(=O)c2ccc(Cl)cc2)c1`, the inhibition is 24.3% (inactive).

With `CC(C)(C)NS(=O)(=O)c1ccc(NC(=O)NC2CCCCC2)cc1`, the inhibition is 56.6% (inactive).

For the compound `O=C(c1cccc([N+](=O)[O-])c1)N1CCN(Cc2ccccc2)CC1`, the inhibition is -0.104% (inactive).

For the compound `O=c1[nH]c(CSc2ccccc2)nc2c1oc1ccccc12`, the inhibition was 12.7% (inactive).

Turning to `O=S(=O)(NCCc1ccc(Cl)cc1)c1cccs1`, the inhibition is 10.5% (inactive).

Turning to `Cc1ccc(Cl)cc1NC(=O)C1CCCN(c2cnccn2)C1` (centres undefined), the inhibition is -10.6% (inactive).

For the compound `CCOc1c2ccc(C(=O)NCc3ccc4c(c3)OCO4)cc2nn1C`, the inhibition is 9.39% (inactive).

In the case of `Cc1ccc2cccc(OCCCOc3ccccc3CO)c2n1`, the inhibition is 25.2% (inactive).

Consider `Cn1c(/C(C#N)=C2/CCCCCN2)nc2ccccc21`, for which the inhibition was 9.28% (inactive).

As to `CC(Sc1nc(-c2ccccc2)cc(C(F)(F)F)n1)C(=O)Nc1ccc2c(c1)OCO2` (centres undefined), the inhibition was -14.3% (inactive).

Regarding `Cc1ccc(/C=C2/SC(=S)N(CCC(=O)NCCCN3CCOCC3)C2=O)cc1`, the inhibition was 21.5% (inactive).

For `Cc1ccccc1/C=C\c1nc(O)c([N+](=O)[O-])c(=O)[nH]1`, the inhibition is -14.2% (inactive).

On to `Cc1[nH]n(-c2cccc(Cl)c2)c(=O)c1-c1ccc(Cl)cc1`, for which the inhibition was 34.8% (inactive).

With `Cc1cc(C)cc(NC(=O)N(C)Cc2ccccc2)c1`, the inhibition is 13.5% (inactive).

For `O=C(c1cc2ccccc2o1)N1CCN(Cc2ccccc2)CC1`, the inhibition is 22.5% (inactive).

With `O=C1NC(c2cccc(Cl)c2)Nc2ccccc21` (centres undefined), the inhibition is 18.4% (inactive).

Consider `Cc1ccc(Nc2nc(-c3ccc(O)cc3O)cs2)nc1`, for which the inhibition is 67.2% (active).

On to `O=C(NCCS(=O)(=O)c1ccc(Br)cc1)c1ccccc1Cl`, for which the inhibition was -1.37% (inactive).

With `O=C(O)/C=C/c1ccc2c(c1)OCCO2`, the inhibition was -2.74% (inactive).

`CCC1CCCCN1C(=O)CSc1nc(C)cc(C)n1` (centres undefined): the inhibition was -8.51% (inactive).

Turning to `O=C(Nc1cccc(-n2cnnn2)c1)c1cccnc1`, the inhibition was -4.33% (inactive).

`C[C@H](NC(=O)[C@@H]1Cc2ccccc2CN1C(=O)OC(C)(C)C)C(=O)NC1CCCC1`: the inhibition is -6.03% (inactive).

Consider `COc1cc(N2C(=O)CSC2=S)cc(OC)c1OC`, for which the inhibition was -9% (inactive).

As to `Cc1ccc(NC(=O)C2CCCN2S(=O)(=O)c2cccc3cccnc23)c(C)c1` (centres undefined), the inhibition was -11.1% (inactive).

Consider `CSc1nnc(CNC(=O)c2ccccc2)n1-c1ccc(F)cc1`, for which the inhibition is -6.7% (inactive).

Regarding `Fc1ccc2nc(Nc3nc4c(s3)CCCC4)sc2c1`, the inhibition was 72.1% (active).

Consider `N/C(=N\OC(=O)CCC1CCCCC1)c1ccccn1`, for which the inhibition is 84.9% (active).

For the compound `Cn1cccc1/C=N/NC(=O)c1ccc(OC(F)(F)C(F)F)cc1`, the inhibition was 33.1% (active).

Consider `Cc1snc(SCc2c(F)cccc2Cl)c1C#N`, for which the inhibition is -6.99% (inactive).

As to `CCc1nc(SCC(=O)NNC(=O)c2ccc(C)cc2)c2ccccc2n1`, the inhibition was -1.93% (inactive).

In the case of `CCn1c(SCC(=O)N(C)C2CCS(=O)(=O)C2)nnc1-c1cccs1` (centres undefined), the inhibition is -0.571% (inactive).

Consider `O=C(COC(=O)c1cccs1)NCc1cccs1`, for which the inhibition was 40% (active).

On to `Cc1ccc2nc(-c3ccccn3)cc(C(=O)Nc3ccc4c(c3)OCO4)c2c1`, for which the inhibition was -7.35% (inactive).

For the compound `COc1cccc(NC(=O)CN2CCN(c3nc(-c4cccc(OC)c4)cs3)CC2)c1`, the inhibition is -2.33% (inactive).

As to `Cc1ccc(C(=O)Nc2nnc(-c3ccncc3)s2)o1`, the inhibition is -10.6% (inactive).

On to `COc1ccc(C(=O)Nc2ccc(C(=O)NCC3CCCO3)cc2)c(OC)c1OC` (centres undefined), for which the inhibition was -2.17% (inactive).

As for `Cc1ccc(OCCCn2c(=O)oc3ccccc32)cc1`, the inhibition is 52.4% (active).

In the case of `C/C(=C/c1ccccc1)C(=O)N1CCN(c2ccccc2)CC1`, the inhibition is 18.9% (inactive).

With `CC1CCCN(S(=O)(=O)c2ccc(-c3ccc(=O)[nH]n3)o2)C1` (centres undefined), the inhibition was -5.12% (inactive).

As to `O=C(Nc1ccccc1-c1nc2ccccc2[nH]c1=O)c1cccs1`, the inhibition is -5.13% (inactive).

With `CC(=O)Nc1ccc(Nc2ncnc3c2nnn3Cc2ccccc2Cl)cc1`, the inhibition is -4.64% (inactive).

For `COc1ccc(NC(=O)CSc2nc(SC)ns2)c(OC)c1`, the inhibition is 69.7% (active).

Turning to `Cc1ccc(Sc2cc(C(=O)c3ccccc3C(=O)O)ccc2[N+](=O)[O-])cc1`, the inhibition was 1.21% (inactive).

For `CSc1ccccc1NC(=O)c1cc(C2CC2)on1`, the inhibition is 19.8% (active).

On to `COc1ccccc1NC(=O)CCC(=O)OC(C)C(=O)c1ccccc1` (centres undefined), for which the inhibition is -0.996% (inactive).

As for `CCC(C)Cn1c(O)cc2nn(-c3nc4ccccc4s3)c(=O)c-2c1C` (centres undefined), the inhibition was 29.1% (inactive).

Regarding `COc1cc(OC)cc(C(=O)Nc2nnc(SCC(=O)NCC3CCCO3)s2)c1` (centres undefined), the inhibition is 4.36% (inactive).

In the case of `Cc1cc2cc3c(cc2nc1SCC(=O)Nc1c(C)cccc1C)CCC3`, the inhibition is -6.77% (inactive).

Regarding `CC1(C)C2CCC1(CS(=O)(=O)NCCc1c[nH]c3ccccc13)C(=O)C2` (centres undefined), the inhibition was 23.7% (inactive).
